In PubChem BioAssay (NCATS):
Inconclusive results are not listed. Activity calls are given as the source filed them. The call rests on the fitted dose curve; in most records, active means well fitted inhibition curve with a large enough effect; inconclusive means small, poorly fitted or top-dose-only effect; inactive means flat fitted curve, though single readings scatter.

What follows are compounds tested against Ubiquitin carboxyl-terminal hydrolase 1 (Homo sapiens) (UniProt O94782) (assay: Inhibitors of USP1/UAF1: Pilot qHTS (AID 504865;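 further: rhodamine fluorescence freed from ubiquitin-rhodamine substrate followed over time; top concentration of the series differs between compounds; nearly all actives have a fitted effect of over 35% in size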)). Conditions: purified USP1/UAF1, Ub-rhodamine cleavage fluorescence; series mostly up to 54.9 µM; activity change, negative = inhibition: at the top concentration.
Ubiquitin carboxyl-terminal hydrolase 1 (Homo sapiens), sequence (O94782 whole entry, looked up): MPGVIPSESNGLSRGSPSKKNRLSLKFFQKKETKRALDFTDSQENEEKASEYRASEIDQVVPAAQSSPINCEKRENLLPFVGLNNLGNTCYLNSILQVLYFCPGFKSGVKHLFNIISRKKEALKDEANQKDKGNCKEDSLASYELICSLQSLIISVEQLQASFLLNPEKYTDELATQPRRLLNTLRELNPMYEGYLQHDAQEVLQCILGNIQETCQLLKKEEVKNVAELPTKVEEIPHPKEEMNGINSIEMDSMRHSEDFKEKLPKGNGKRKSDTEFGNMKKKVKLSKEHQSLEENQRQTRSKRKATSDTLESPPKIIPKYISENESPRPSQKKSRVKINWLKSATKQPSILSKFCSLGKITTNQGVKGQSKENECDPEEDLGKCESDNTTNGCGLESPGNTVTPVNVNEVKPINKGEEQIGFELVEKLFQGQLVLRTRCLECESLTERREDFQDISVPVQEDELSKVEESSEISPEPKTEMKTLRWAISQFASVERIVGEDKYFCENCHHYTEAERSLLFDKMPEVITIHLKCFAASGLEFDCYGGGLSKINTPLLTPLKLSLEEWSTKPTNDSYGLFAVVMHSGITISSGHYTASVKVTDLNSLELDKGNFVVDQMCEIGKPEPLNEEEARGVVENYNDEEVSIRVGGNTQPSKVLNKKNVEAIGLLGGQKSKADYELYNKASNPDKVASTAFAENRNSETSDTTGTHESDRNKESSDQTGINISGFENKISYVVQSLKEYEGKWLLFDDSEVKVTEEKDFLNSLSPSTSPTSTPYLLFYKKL
Source text: Deubiquitinating enzymes (DUBs) are a class of enzymes that can cleave isopeptide bond formed between the C-terminal carboxylate of ubiquitin and a lysine side-chain amino group on the target protein. Among them, ubiquitin specific proteases (USPs) constitute the largest DUB family. Human USPs are emerging as promising targets for pharmacological intervention because of their connection to a number of human diseases, including prostate, colon and breast cancer (1, 2), pediatric acute lymphoblastic leukemia (3), and familial cylindromatosis (4). The advantage of inhibiting USPs lies in the potential specificity of therapeutic intervention that can lead to better efficacy and reduce nonspecific side effects.
In a collaboration between the University of Delaware and the NIH Chemical Genomics Center, a high-throughput screen assay was developed to screen for USP1/UAF1 inhibitors. This miniaturized assay has a fluorescent read-out and is used to screen the NIH Molecular Libraries Small Molecule Repository (MLSMR) in order to identify a small molecule that inhibits USP1.
NIH Chemical Genomics Center [NCGC]
NIH Molecular Libraries Probe Centers Network [MLPCN]
Assay Submitter (PI): Zhihao Zhuang, University of Delaware
1. Priolo, C., et al. (2006) The isopeptidase USP2a protects human prostate cancer from apoptosis. Cancer Res 66, 8625-8632
2. Popov, N., et al. (2007) The ubiquitin-specific protease USP28 is required for MYC stability. Nat Cell Biol 9, 765-774
3. De Pitta, C., et al. (2005) A leukemia-enriched cDNA microarray platform identifies new transcripts with relevance to the biology of pediatric acute lymphoblastic leukemia. Haematologica 90, 890-898
4. Kovalenko, A., et al. (2003) The tumour suppressor CYLD negatively regulates NF-kappaB signalling by deubiquitination. Nature 424, 801-805
3 microliters of reagents (buffer in columns 3 and 4 as negative control and 1nM USP1/UAF1 complex in columns 1, 2, and 5-48) are dispensed into Greiner black solid bottom 1536-well assay plates. Compounds are then transferred via Kalypsys pin tool equipped with 1536-pin array (10nl slotted pins, V&P Scientific, San Diego, CA). Following an incubation step of 15 min at room temperature, 1ul of Ub-Rho substrate (150nM final concentration) is added to initiate the reaction. The plates are immediately centrifuged at 1000 rpm for 15 seconds, and subsequently transferred to a ViewLux high-throughput CCD imager (PerkinElmer) wherein kinetic measurements of fluorescence are acquired using 480 nm excitation/540 nm emission filter set (6 reads every 60 seconds, see Table 1). All reagents are diluted in an assay buffer consisting of 50mM HEPES (pH 7.8), 0.5mM EDTA, 0.1 mg/ml BSA, 1mM TCEP, and 0.01% Tween-20.
On the % scale 0 is the no-effect control and ±100 the full control effect.

Q: Which “activity change, negative = inhibition” value does the source give for `CN1CCN(c2nc(-c3ccoc3)nc3ccccc23)CC1` here?
A: The value was -15.8% (inactive).

Q: With `COCCn1c(=O)c(-c2cc(F)cc(F)c2)nc2cnc(N3CCN(C)CC3)nc21` as the compound, how does the “activity change, negative = inhibition” value read?
A: Its value is -8.82% (inactive).

Q: How did the “activity change, negative = inhibition” value turn out when `COCCNc1ncnc2ccc(-c3ccccc3OC)cc12` was run?
A: Its value is -9.12% (inactive).

Q: For `COc1ccc(-c2nc3cnc(N4CCN(C)CC4)nc3n(CCc3ccccc3)c2=O)cc1`, which “activity change, negative = inhibition” value is on record?
A: Its value is -11.6% (inactive).

Q: With `c1ccc2c(NCCN3CCOCC3)nc(-c3ccoc3)nc2c1` as the compound, how does the “activity change, negative = inhibition” value read?
A: The value was -13.3% (inactive).

Q: `CC(C)CN(C[C@@H](O)[C@H](Cc1ccccc1)NC(=O)O[C@H]1CCOC1)S(=O)(=O)c1ccc(N)cc1` was tested. Which “activity change, negative = inhibition” value did it give?
A: Its value is -6.72% [at 114 µM] (inactive).

Q: With `CN(C)C(=O)c1ccc(-c2nc(Nc3ccccc3)c3ccccc3n2)cc1` as the compound, how does the “activity change, negative = inhibition” value read?
A: Its value is -23.8% (inactive).

Q: Which “activity change, negative = inhibition” value does the source give for `Cn1c(=O)c(-c2ccc(Cl)cc2)nc2cncnc21` here?
A: The value was -9.44% (inactive).

Q: With `O=C1CC(c2ccccc2)Oc2ccccc21` (stereo not given) as the compound, how does the “activity change, negative = inhibition” value read?
A: Its value is -9.53% [at 114 µM] (inactive).

Q: How did the “activity change, negative = inhibition” value turn out when `COc1ccc(Oc2ncc3nc(-c4cccc(C#N)c4)c(=O)n(CCC#N)c3n2)cc1` was run?
A: The value was -8.79% (inactive).

Q: `COc1cc(/C=C/C(=O)N2CCC=CC2=O)cc(OC)c1OC` was tested. Which “activity change, negative = inhibition” value did it give?
A: The value was -5.48% [at 114 µM] (inactive).

Q: Which “activity change, negative = inhibition” value does the source give for `COc1ccc(CNc2cc(-c3cccc(NS(C)(=O)=O)c3)ncn2)c(OC)c1` here?
A: The value was -19.6% (inactive).

Q: `CNc1ncncc1-c1ccccc1CN(C)C` was tested. Which “activity change, negative = inhibition” value did it give?
A: The value was -7% (inactive).

Q: With `CN1CCN(c2ncnc3ccc(-c4cccc(C#N)c4)cc23)CC1` as the compound, how does the “activity change, negative = inhibition” value read?
A: The value was -9.36% (inactive).

Q: For `CN1CC[C@H](CN2c3ccccc3Sc3ccccc32)C1`, which “activity change, negative = inhibition” value is on record?
A: The value was -7.73% [at 114 µM] (inactive).

Q: With `CN(C)C(=O)c1ccc(-c2ccc3ncnc(Nc4ccc(F)cc4)c3c2)cc1` as the compound, how does the “activity change, negative = inhibition” value read?
A: The value was -17.1% (inactive).

Q: `CC(=O)O[C@@]12CO[C@@H]1C[C@H](O)[C@@]1(C)C(=O)[C@H](O)C3=C(C)[C@@H](OC(=O)C(O)[C@@H](NC(=O)OC(C)(C)C)c4ccccc4)C[C@@](O)([C@@H](OC(=O)c4ccccc4)[C@H]21)C3(C)C` (stereo not given in full) was tested. Which “activity change, negative = inhibition” value did it give?
A: The value was -3.18% [at 114 µM] (inactive).

Q: Which “activity change, negative = inhibition” value does the source give for `CCOC(=O)C1(O)Oc2cc(OC)cc(OC)c2C(=O)C1c1ccccc1` (stereo not given) here?
A: Its value is -8.17% [at 114 µM] (inactive).

Q: For `Cn1c(=O)c(-c2ccccc2)nc2cnc(N3CCOCC3)nc21`, which “activity change, negative = inhibition” value is on record?
A: The value was -7.19% (inactive).

Q: `CN(C)CCCCCCN(C)C` was tested. Which “activity change, negative = inhibition” value did it give?
A: Its value is -5.72% [at 114 µM] (inactive).

Q: For `CN(C)c1ncc2nc(CCc3ccccc3)c(=O)n(CCc3ccccc3)c2n1`, which “activity change, negative = inhibition” value is on record?
A: The value was -18.5% (inactive).

Q: With `COc1ccc2[nH]cc(CCNc3cc(-c4cccc(C#N)c4)ncn3)c2c1` as the compound, how does the “activity change, negative = inhibition” value read?
A: Its value is -17.1% (inactive).

Q: Which “activity change, negative = inhibition” value does the source give for `O=NCc1ccc([N+](=O)[O-])o1` here?
A: Its value is -2.14% [at 114 µM] (inactive).

Q: How did the “activity change, negative = inhibition” value turn out when `c1ccc(Nc2nc(-c3cccnc3)nc3ccccc23)cc1` was run?
A: Its value is -14.9% (inactive).

Q: How did the “activity change, negative = inhibition” value turn out when `CN1CCN(c2ncnc3ccc(-c4ccccc4C(F)(F)F)cc23)CC1` was run?
A: The value was -9.39% (inactive).

Q: With `COCCn1c(=O)c(CCc2ccccc2)nc2cnc(Oc3ccccc3)nc21` as the compound, how does the “activity change, negative = inhibition” value read?
A: The value was -21.4% (inactive).

Q: With `O=c1c(CCc2ccccc2)nc2cnc(N3CCNCC3)nc2n1-c1ccccc1` as the compound, how does the “activity change, negative = inhibition” value read?
A: Its value is -11.7% (inactive).

Q: How did the “activity change, negative = inhibition” value turn out when `COc1ccc(Oc2ncc3nc(-c4ccc(F)cc4)c(=O)n(CCC#N)c3n2)cc1` was run?
A: The value was -10.2% (inactive).

Q: Which “activity change, negative = inhibition” value does the source give for `Cc1nc2cnc(OCc3ccccc3)nc2n(CCc2ccccc2)c1=O` here?
A: Its value is -1.03% (inactive).

Q: How did the “activity change, negative = inhibition” value turn out when `COc1ccccc1CNc1nc(-c2cccc(NS(C)(=O)=O)c2)nc2ccccc12` was run?
A: Its value is -20% (inactive).

Q: Which “activity change, negative = inhibition” value does the source give for `CN(C)c1ccc(-c2cncnc2NCCc2cnc[nH]2)cc1` here?
A: Its value is -9.45% (inactive).

Q: How did the “activity change, negative = inhibition” value turn out when `CN1CCN(c2ncc3nc(-c4cn(C)c5ccccc45)c(=O)n(C[C@H]4CCCO4)c3n2)CC1` was run?
A: Its value is -16.3% (inactive).

Q: How did the “activity change, negative = inhibition” value turn out when `C/C=C\c1ccc(OC)cc1` was run?
A: Its value is -3.1% [at 114 µM] (inactive).

Q: For `CC(C)CN(C[C@@H](OP(=O)(O)O)[C@H](Cc1ccccc1)NC(=O)O[C@@H]1CCOC1)S(=O)(=O)c1ccc(N)cc1`, which “activity change, negative = inhibition” value is on record?
A: Its value is 0.678% [at 114 µM] (inactive).

Q: How did the “activity change, negative = inhibition” value turn out when `CC1(C)S[C@@H]2[C@H](NC(=O)COc3ccccc3)C(=O)N2[C@H]1C(=O)O` was run?
A: Its value is -4.63% [at 114 µM] (inactive).

Q: `COc1cccc(-c2ccc3ncnc(NCc4cnc(C)cn4)c3c2)c1` was tested. Which “activity change, negative = inhibition” value did it give?
A: The value was -5.6% (inactive).

Q: With `COc1ccccc1CNc1cc(-c2cccnc2)ncn1` as the compound, how does the “activity change, negative = inhibition” value read?
A: Its value is -13.2% (inactive).

Q: How did the “activity change, negative = inhibition” value turn out when `CC(=O)NCCNc1nc(-c2cccc(C#N)c2)nc2ccccc12` was run?
A: Its value is -14.2% (inactive).

Q: Which “activity change, negative = inhibition” value does the source give for `Cc1nc2cnc(N3CCOCC3)nc2n(CCc2ccccc2)c1=O` here?
A: Its value is -8.03% (inactive).

Q: How did the “activity change, negative = inhibition” value turn out when `COc1cccc(-c2cncnc2NCc2ccccc2OC)c1` was run?
A: The value was -12.6% (inactive).
